Experimental data: the supplement of paper PMC11417369
± gives the standard deviation of the averaged measurements. Whole data set: some 25,000 sequences, median “ln(normalized median fluorescence intensity)” near 7.9, cut for the highest 2% near 11. For the sample, the highest values were picked, then their nearest neighbours and some sequences at random.

test system: PfAP2-I AP2 domain 3 (GST-tagged); test: gcPBM binding intensity (ln(normalized median fluorescence intensity)); higher = stronger DNA binding
Summary of the method: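 The binding buffer was 1× PBS containing 1% milk, 0.2 mg/ml BSA, 0.5% salmon testes DNA and 0.03% Triton X-100. In it, GST-tagged P. falciparum DNA-binding domains expressed in E. coli were applied for 1 h to an Agilent 4 × 180k array of primer-extended double-stranded 36-bp intergenic genomic probes plus negative controls. Binding intensity, read with Alexa488 anti-GST antibody and a 488 nm scan, is the highest Masliner-normalised natural-log median intensity across replicate spots of either probe orientation.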

Row | Sequence | gcPBM binding intensity (ln)
1 | TCTTATATTATATTGTGTATTAAAATTTAACTTCAA [TGCATGCA_negctrl_site565] | 7.83 ± 0.58
2 | ATTATTATATAGTGTGCATGCAATATTAATAAAACC [TGCATGCA_site245] | 8.79 ± 0.52
3 | ATTTTAAAAAGGATAGTGCAAATGTTAAAATAGGAC | 10.6 ± 0.3
4 | GTGGTTATATATTAAGTGCATATTATAATTTTAAAC | 9.56 ± 0.14
5 | AAATTCCACGGACACACACACATATAAATAAATAAA [CACACA_site4811] | 8.23 ± 0.37
6 | AAATAACCCACGTGCATGCACTTCAATAACTGAACT | 11.3 ± 0.14
7 | AATAAAAATTTACTTTGTACACATATTAAATTCAAT [XGTACX_site1957] | 7.83 ± 0.15
8 | TATAAATATACAAAGGTGCATAAAAAGTTATGTTTT [GTGCAC_site9832] | 11.2 ± 0.26
9 | TTTAATTTTCGGTGTGCACACAACTATGAGTTTTTA [CACACA_site3034] | 9.565 ± 0.035
10 | GACAATTATATGTAGGTGCATATACAAATTTTTTAA | 10.4 ± 0.57
11 | TTGTACAAAAATAATGCACACTATATCAAGTTTTTT [CACACA_site5898] | 10.9 ± 0.7
12 | ATTAAATTAAAATAATGTACTTAATACTTTTGCTTA [XGTACX_site8404] | 7.39 ± 0.39
13 | TAATAAAAAAAGTGCACACACATAATATTTATATAT [CACACA_site7548] | 9.7 ± 0.18
14 | AAGTTATATTTGTGTACACATAATTTTATACTAATA [CACACA_site5553] | 8.82 ± 0.33
15 | AAGAAAATATAACAAAGTAAAAACATATTATATATA [TGCATGCA_negctrl_site248] | 7.34 ± 0.34
16 | AAAAAAAAAAAAAAGGTGCAAATAAATTAACCTTAT | 11.4 ± 0.44
17 | AAATTTAAAAATAAAGAACACACATATGTAAAATAT [CACACA_site9252] | 7.91 ± 0.76
18 | AGTTTCTATTTAGTGTGTACTTAAGAAAAATATCTC [XGTACX_site82] | 7.88 ± 0.4
19 | TGCAATTTAATATGAGTGCATATATTGAGAAAATAC | 10.04 ± 0.035
20 | GTTTATCACAGCCACGCACACATAATATCTGTATAT [CACACA_site5929] | 8.18 ± 0.59
21 | TATCAATATTAAAAAGTGCAAAATAAAATATAAAAT [GTGCAC_site9486] | 10.7 ± 0.23
22 | TTTTTTTTTAATTATGCATGTAAATTATATATTATA [TGCATGCA_site335] | 8.55 ± 1.1
23 | TTTTTTTTTTTTGGTGCATGCACATTTTGTTTTTTT [TGCATGCA_site570] | 9.85 ± 0.014
24 | AATAAAATGAGATGTTGTACAGTTTTGATATATGCA [XGTACX_site3052] | 7.96 ± 0.19

Row | Sequence | gcPBM binding intensity (ln)
25 | TTATTTTTGTTCATAGTGCATAGAATTTATACATAT | 9.91 ± 0.33
26 | CCATAACTCATATGCACACATAAATATTACATATAT [CACACA_site3821] | 8.87 ± 0.13
27 | GTTAAAATTTGTCAATGTACAGAAATAATAAAAAAA [XGTACX_site1879] | 7.97 ± 0.62
28 | ACATCATAAAATTTATGTACACATTTTTAATTATAC [XGTACX_site7759] | 8.19 ± 0.19
29 | GATTAACAACATATTAGTACATATATTATATATATA [XGTACX_site7646] | 8.61 ± 0.23
30 | TATTTTATATAAAGGTGTACTTATACAAAAATATAT [XGTACX_site7435] | 8.14 ± 0.28
31 | TGAACTCAACAAAGGGTGCATAACAAAAATAGACGT | 11.4 ± 0.23
32 | TAATGCAACATTTATGTGCACATAAATATTTTTTAA | 9.815 ± 0.064
33 | AAAATAAAATTAGTTGCATGCAACTTAAACAGAAAT [TGCATGCA_site860] | 8.14 ± 0.63
34 | ATTATTAATAATTGTGTGCACAAATATTTATATGCT | 10.815 ± 0.007
35 | AAATATTATAGCACCACACACTTATTTTATTTATAT [CACACA_site7133] | 10.8 ± 0.55
36 | TATATACATATATGCACACAAAAAAATATATATTTT [CACACA_site1729] | 8.99 ± 0.11
37 | TTTTTTTTTTTTGTAGTGCAAATTAAAAATATATGT | 10.6 ± 0.53
38 | GTAATATTAATATAATGTACAAAATGAAACATATAT [XGTACX_site6219] | 7.71 ± 0.57
39 | ATATATCAAGGGAGTGAATGTTATGCATATGAATAT [TGCATGCA_negctrl_site573] | 7.82 ± 0.83
40 | TTTATAAAAAGCATAACACACACATGTCAATATATA [CACACA_site8286] | 7.71 ± 0.52
41 | AAATATTCATAGTATACACACATTTATTTATAACCA [CACACA_site6502] | 7.88 ± 0.52
42 | TTTTTTTTATGTATCACACATAATTTTTTATTATGA [CACACA_site5534] | 7.63 ± 0.68
43 | TGTGCCCAAAATTATGCACACACCTAAAATTAATTT [CACACA_site2914] | 10.3 ± 0.4
44 | TTTATGTATTTTTATGCACACATGCGTGGCTTATAT [CACACA_site4374] | 10.79 ± 0.064
45 | AAAAAATTTTGAAATTGTACATATATAAAAAATATA [XGTACX_site2629] | 7.59 ± 0.29
46 | ATATATTTTTATGTAGTGCATTTAAATAATAAATGC | 10.7 ± 0.55
47 | AACAAAATAAAAAGTAATCTTATTTATTAAAATTTT [CACACA_negctrl_site419] | 7.25 ± 0.43
48 | AATATAAGTTTATTAGTGCACAGATAAATATATATT [GTGCAC_site9784] | 11.4 ± 0.23

Row | Sequence | gcPBM binding intensity (ln)
49 | ATATTTTATATAATAGTGCAAATAATATTAAATAAT | 10.8 ± 0.37
50 | TTATACAGGACAATAGTGCACATAAATATATGTATA | 11.2 ± 0.51
51 | AAATATATATAAAACTCACACATTATCTTATAACCA [CACACA_site5268] | 7.83 ± 0.23
52 | ATAACAAAAAAAAAGGTGCTACAAAATGAATAAAAA [GTGCAC_site9659] | 9.12 ± 0.3
53 | TAATAATTTTATAAAGTGCATAAAAATAAAAATTTT | 10.6 ± 0.36
54 | ATATTTTTTACTATTACACACAAGGGATTATTATTT [CACACA_site3915] | 7.99 ± 0.69
55 | ATTAGCAACATTGATAAATATAAACACACGAAAACA [TGCATGCA_negctrl_site97] | 8.09 ± 0.68
56 | TACACCCATAGACACACACACACGCATAAAAAAAAA [CACACA_site8428] | 8.36 ± 0.34
57 | TATTAACAAATTTATGTGCACTGAGGACAAATATAT | 10.96 ± 0.085
58 | TAATAATTTATAATAGTGCATTTGATTTTAAAAATA | 9.81 ± 0.51
59 | TTTCTTTTTTTTTAATGTACTTTTTTTATAAAAGGT [XGTACX_site5688] | 7.99 ± 0.23
60 | TTTATACAAACAACTTTATATTAATGTTTAACGGAG [GTGCAC_negctrl_site396] | 7.6 ± 0.42
61 | ATTGAACACATCTATGCATGCACGGAAAAAAGTACA [TGCATGCA_site401] | 11 ± 0.28
62 | AAAATTAAAATACGTACACACCTTATCTTTTTGGCT [CACACA_site4311] | 8.21 ± 0.19
63 | ATGTTAATTAATGAGGTGCATTGAATATTTCAATAA | 10.9 ± 0.73
64 | CCTTTTGGATGAAAGTGTACAGGTGAGAAAAATTCC [XGTACX_site3358] | 8.07 ± 0.54
65 | TTTTTGTTATTATGTGTGCACATATATATATATATA | 10.3 ± 0.31
66 | CTATATTTTTAAAAATGTACTTTATAATAAAATACT [XGTACX_site3593] | 7.83 ± 0.32
67 | ATACGTATATAATATACATGCATATATAGCACATAC [TGCATGCA_site376] | 9.11 ± 0.66
68 | AATAAATAGAAAGAGGTGCTACATTATATTATTTAT | 8.73 ± 0.3
69 | AAGAAAATATAAAATGCACACTATAAATTGTATATA [CACACA_site7928] | 8.73 ± 0.014
70 | AACAATTATTTATCTACACACTTTTATGTTATTTAC [CACACA_site9] | 7.88 ± 0.67
71 | AATATAATATAATGCACACATAAAAAAAAAATCAAA [CACACA_site122] | 11.2 ± 1
72 | TAATATTTTAATTGTGTGCACATTAATATTATAAAA | 10.1 ± 0.16

Row | Sequence | gcPBM binding intensity (ln)
73 | AATATCATTATATAAGTGCATTTTTTAAAAGATAAA [GTGCAC_site9479] | 9.04 ± 0.22
74 | AAAAATAGGAACCAATATCCAACGTGACTTTATAAT [CACACA_negctrl_site1011] | 7.68 ± 0.81
75 | GAAAGAAAATATTAAGTGCATATTTTAATGATACAA [GTGCAC_site9712] | 9.02 ± 0.2
76 | TTAAAAGTTATGGATACACACATATAAATATAGATT [CACACA_site7175] | 7.57 ± 0.42
77 | CAATATTATAGATATACACACATAATGTGTAAAAAC [CACACA_site6631] | 7.87 ± 0.79
78 | AAAGAATTATATAAGGTGCACGAATGTTTCTTTAAT | 10.96 ± 0.035
79 | CATATATATATATGAACACACAAAAAGAATATTTCC [CACACA_site1493] | 7.62 ± 0.63
80 | TAAAACTTAATATAAACACACAAAAATTAATAAATA [CACACA_site4370] | 7.62 ± 0.44
81 | ATATATATATATTTCGCACACATAATCTTATTAAAT [CACACA_site2579] | 9.22 ± 0.31
82 | TTTCTTTCTTTCTTTTTTTAAATATTTTTTAAAAAT [TGCATGCA_negctrl_site206] | 7.98 ± 0.62
83 | AAAAAAAGTTGATACTGTACTCGTGCATTATGAATA [XGTACX_site5558] | 11.3 ± 0.57
84 | TATATTATTAATTAAGCACACATTATTTTTATAATA [CACACA_site3982] | 8.54 ± 0.3
85 | ACTACATAATACTATTCACACATTTTTTTTTTTTTT [CACACA_site5794] | 7.83 ± 0.58
86 | ATATATTTAAACTACACACGCATATCTTAGAAATAA [CACACA_site1272] | 7.77 ± 0.54
87 | CTTAATAAGAATAAATGTACAAGGGATAAAAAATTT [XGTACX_site3213] | 8.02 ± 0.73
88 | ACTTATTGTGGTTTTGCATGTAGCATTTTTACATAC [TGCATGCA_site247] | 8.62 ± 0.91
89 | AAAATATAATATATTGCACACAAAAAGTGAATTATT [CACACA_site8489] | 10 ± 0.62
90 | ATGGATTATTTTTAAACATGCAGTAGTGATGAAAAA [TGCATGCA_site346] | 8.36 ± 0.53
91 | GCTAAAAGTATATGCACACACATATAGATGCACATA [CACACA_site6868] | 10 ± 0.14
92 | AATACTTTTTATTTAGTGCATAAGAAAATATAAATC [GTGCAC_site9875] | 10.9 ± 0.44
93 | ATATGTAGAAGTAATGCACACATATGTATATATATA [CACACA_site8796] | 10.8 ± 0.48
94 | TTCAAAAGATATATCGTGCACATATATATGATGAAA | 11.155 ± 0.007
95 | AACAAACAAATAGTTTATTTTGATTTTTTTAAAAAT [CACACA_negctrl_site693] | 7.36 ± 0.65
